Source: PubChem (The Scripps Research Institute Molecular Screening Center)
KLK7 zymogen act = activates the human kallikrein-7 zymogen; purified proKLK7, EDANS-DABCYL substrate fluorescence; 100% is mature enzyme control, 0% vehicle; activation, % at 7 µM; 0.9% of 370,000 active; AID 652039;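 active means activation above the mean of all tested compounds plus 3 SD, computed per campaign excluding outliers beyond control limits, cut at about 13% in these data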
PLC-gamma1 inh = PLC-gamma1 (human) inhibition, primary screen; P19174; purified PLC-gamma1, fluorogenic substrate, fluorescence; inhibition, % at 12.2 µM; 0.84% of 370,000 active; AID 720700; in the data active means inhibition above about 9.5%
ADAM17 inh = inhibits human ADAM17; recombinant ADAM17, EDANS/DABCYL FRET peptide cleavage; inhibition, % at 6.95 µM; 0.83% of 370,000 active;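 active means inhibition above the mean of compounds lying between control limits plus 3 SD, set per campaign, cut at about 8.5% in these data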
Target sequence (P78536 215-824 limits assumed): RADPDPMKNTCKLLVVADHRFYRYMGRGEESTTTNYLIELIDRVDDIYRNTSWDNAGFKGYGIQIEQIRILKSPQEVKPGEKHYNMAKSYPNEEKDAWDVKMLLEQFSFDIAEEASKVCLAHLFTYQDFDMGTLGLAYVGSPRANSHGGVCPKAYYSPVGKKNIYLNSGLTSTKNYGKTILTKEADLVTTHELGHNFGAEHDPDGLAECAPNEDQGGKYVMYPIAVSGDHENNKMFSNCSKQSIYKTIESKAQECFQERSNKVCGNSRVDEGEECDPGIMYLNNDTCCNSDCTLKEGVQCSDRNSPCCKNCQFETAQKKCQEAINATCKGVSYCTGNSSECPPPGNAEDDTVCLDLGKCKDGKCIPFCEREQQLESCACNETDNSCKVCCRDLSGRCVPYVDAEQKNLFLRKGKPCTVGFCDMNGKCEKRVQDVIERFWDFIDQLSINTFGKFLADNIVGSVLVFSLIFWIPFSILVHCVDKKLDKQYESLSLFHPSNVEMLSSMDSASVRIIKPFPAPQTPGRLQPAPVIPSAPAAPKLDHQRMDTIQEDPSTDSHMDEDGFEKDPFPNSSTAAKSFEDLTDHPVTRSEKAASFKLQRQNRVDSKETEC
PLC-beta3 inh = inhibitors of human phospholipase C beta3 | Q01970 | Purified PLC-beta3, fluorogenic substrate, fluorescence | inhibition, % at 12.2 µM | AID 720704 | 0.18% of 370,000 active; in the data active means inhibition above about 11%
ADAM10 inh = inhibitors of human ADAM10; O14672; recombinant ADAM10, EDANS/DABCYL FRET peptide cleavage, 3 h; inhibition, % at 7 µM; 0.62% of 370,000 active; AID 720582;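 active means inhibition above a per-campaign cutoff equal to the mean of compounds falling between control-based bounds plus 3 SD, cut at about 20% in these data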
ADAM10 confirm = human ADAM10 inhibition, confirmation; shares compounds with ADAM10 inh; ADAM10 QFRET peptide cleavage, EDANS fluorescence; inhibition, % at 6.95 µM; 1% of 2,100 active;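 active means inhibition above about 20% chosen separately for each screening run, limit read from the data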
ADAM17 ctr = ADAM17 inhibition, counter-screen for ADAM10 exosite hits; shares compounds with ADAM10 inh; inhibition, % at 6.95 µM; ADAM17 QFRET peptide cleavage, EDANS fluorescence; 0.5% of 2,100 active; AID 743214;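 active means mean triplicate inhibition above the solvent-only control wells' mean plus 3 SD, cut at about 12% in these data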
ADAM10 ctr = inhibits human ADAM10 in ADAM17 exosite counter-screen | recombinant ADAM10, EDANS/DABCYL FRET peptide cleavage, 3 h | inhibition, % at 6.95 µM | 47% of 2,900 active | shares compounds with ADAM17 inh | AID 743256;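 active means mean inhibition over the triplicate runs exceeds the activity threshold set in the earlier primary screen, cut at about 20% in these data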
ADAM17 confirm = human ADAM17 inhibition, confirmation | shares compounds with ADAM17 inh | recombinant ADAM17, EDANS/DABCYL QFRET peptide cleavage | inhibition, % at 6.95 µM | 65% of 2,900 active | AID 743257;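 active means mean inhibition across replicates above the hit cutoff set in the primary screen, cut at about 8.5% in these data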
Numbers stand for hits. Rows were chosen to be rich in hits. Some 2.9% of all compounds tested hit in one or more screens of this group.

CN(Cc1ccccc1)C(=O)c1ccc(Cc2cn(C)c3ccccc23)nc1 was read as KLK7 zymogen act inactive, PLC-gamma1 inh inactive, ADAM17 inh inactive, PLC-beta3 inh inactive and ADAM10 inh inactive.
Fc1cccc(Cl)c1CSc1nnc(CNc2ccccc2)o1 was read as KLK7 zymogen act inactive, PLC-gamma1 inh inactive, ADAM17 inh 14, PLC-beta3 inh inactive, ADAM10 inh 24, ADAM10 confirm inactive, ADAM17 ctr inactive, ADAM10 ctr inactive and ADAM17 confirm inactive.
`COc1cc(/C=C/C=C2/CC/C(=C/C=C/c3ccc(O)c(OC)c3)C2=O)ccc1O` gave KLK7 zymogen act inactive, PLC-gamma1 inh inactive, ADAM17 inh 17, PLC-beta3 inh inactive, ADAM10 inh 22, ADAM10 confirm inactive, ADAM17 ctr inactive, ADAM10 ctr inactive and ADAM17 confirm inactive.
`N=c1c2c(ncn1Cc1ccco1)Oc1ccc3ccccc3c1C2c1ccccc1` (stereo not drawn) gave KLK7 zymogen act inactive, PLC-gamma1 inh inactive, ADAM17 inh 11, PLC-beta3 inh inactive, ADAM10 inh 20, ADAM10 confirm inactive, ADAM17 ctr inactive, ADAM10 ctr inactive and ADAM17 confirm 12.
For CCN(C(=O)COC(=O)/C=C/c1cccc([N+](=O)[O-])c1)c1c(N)n(Cc2ccccc2)c(=O)[nH]c1=O the results were KLK7 zymogen act inactive, PLC-gamma1 inh inactive, ADAM17 inh inactive, PLC-beta3 inh inactive and ADAM10 inh inactive.
Screening O=C(Nc1ccc(NC(=O)c2ccco2)c(Cl)c1)c1ccccc1 returned KLK7 zymogen act inactive, PLC-gamma1 inh inactive, ADAM17 inh inactive, PLC-beta3 inh inactive and ADAM10 inh inactive.
Screening CCc1cccc(C)c1NC(=O)CN1CCN(S(=O)(=O)c2ccc(C(C)(C)C)cc2)CC1 returned KLK7 zymogen act inactive, PLC-gamma1 inh inactive, ADAM17 inh 10.0, PLC-beta3 inh inactive, ADAM10 inh 24, ADAM10 confirm inactive, ADAM17 ctr inactive, ADAM10 ctr inactive and ADAM17 confirm inactive.
CN(CCCOC(=O)c1cc2ccccc2o1)C1CN(Cc2cn(Cc3ccccc3C(F)(F)F)nn2)S(=O)(=O)C1 (stereo not drawn) was read as KLK7 zymogen act inactive, PLC-gamma1 inh inactive, ADAM17 inh inactive, PLC-beta3 inh inactive and ADAM10 inh inactive.
`CC(=O)c1ccc(N2CCN(C(=O)c3cccs3)C(C)C2)c(F)c1` (stereo not drawn) gave KLK7 zymogen act inactive, PLC-gamma1 inh inactive, ADAM17 inh inactive, PLC-beta3 inh inactive and ADAM10 inh inactive.
Screening COc1cc(OC)cc(C(=O)OCn2nnc3ccccc3c2=O)c1 returned KLK7 zymogen act inactive, PLC-gamma1 inh inactive, ADAM17 inh inactive, PLC-beta3 inh inactive and ADAM10 inh inactive.
Screening CCCOc1ccc(C(=O)Nc2ccc(NC(=O)c3cccs3)cc2)cc1 returned KLK7 zymogen act inactive, PLC-gamma1 inh inactive, ADAM17 inh inactive, PLC-beta3 inh inactive and ADAM10 inh inactive.
`CN(C)S(=O)(=O)c1cccc(NC(=O)COC(=O)c2cccc(S(=O)(=O)N3CCc4ccccc4C3)c2)c1` gave KLK7 zymogen act inactive, PLC-gamma1 inh inactive, ADAM17 inh 11, PLC-beta3 inh inactive, ADAM10 inh 23, ADAM10 confirm inactive, ADAM17 ctr inactive, ADAM10 ctr inactive and ADAM17 confirm 12.
